Compound activity (PubChem BioAssay)
This is a sample that favours compounds with a hit; in the whole collection about 3.9% have one here.
Yeast superoxide: caloric restriction mimetics inhibiting age-related superoxide in yeast. S. cerevisiae aged cells, superoxide DHE fluorescence; hits give low values. superoxide response (% of plate mean), % at 10 µM. 0.18% of 330,000 active. AID 2690;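 active = superoxide response under a set limit, about three screen SD below normal, cut at about 65% in these data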;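 note: yeast aged for seven days with compound at 30 °C before DHE staining; 100% = average MFI of all compound-treated wells on the plate with controls excluded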
HGIII-sPLA2 inh: Blocks human group III sPLA2 activity; Q9NZ20; QFRET BODIPY PC-A2 liposome hydrolysis, fluorescence; inhibition, % at 12.2 µM; 0.56% of 370,000 active; AID 743126;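 active = inhibition above mean plus 3 SD of compounds lying within the high and low control bounds, cut at about 19% in these data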;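 note: 0% = median of test compound wells and 100% = no enzyme DMSO wells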
Target sequence (Q9NZ20 whole entry, looked up): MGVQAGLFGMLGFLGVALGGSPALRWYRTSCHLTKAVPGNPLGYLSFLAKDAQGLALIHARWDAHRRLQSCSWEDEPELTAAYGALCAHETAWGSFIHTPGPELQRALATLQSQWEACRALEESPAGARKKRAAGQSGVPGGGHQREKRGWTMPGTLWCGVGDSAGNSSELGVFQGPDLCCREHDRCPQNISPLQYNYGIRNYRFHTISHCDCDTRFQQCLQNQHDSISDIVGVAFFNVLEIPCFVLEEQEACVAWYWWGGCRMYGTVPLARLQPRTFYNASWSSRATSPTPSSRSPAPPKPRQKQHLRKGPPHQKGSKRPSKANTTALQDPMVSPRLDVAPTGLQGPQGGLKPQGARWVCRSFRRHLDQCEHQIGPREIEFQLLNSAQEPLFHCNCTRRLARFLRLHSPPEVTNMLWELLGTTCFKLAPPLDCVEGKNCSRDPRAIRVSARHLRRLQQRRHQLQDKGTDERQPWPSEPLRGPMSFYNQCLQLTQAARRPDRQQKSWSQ
HIF activator: HIF pathway transcriptional activation. 0.32% of 300,000 active. activation, % at 7.5 µM (by protocol). U2OS HRE-luciferase reporter, luminescence; normalized: DMSO 0%, desferrioxamine 100%;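 active = mean activation of at least 10% of the iron chelator positive control signal, with at least half of replicates also reaching 10%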
PLCg1 inh: PLC-gamma1 (human) inhibition, primary screen; P19174; purified PLC-gamma1, fluorogenic substrate, fluorescence; inhibition, % at 12.2 µM; 0.84% of 370,000 active; AID 720700; in the data active = inhibition above about 9.5%
PLC-beta3 inh: inhibitors of human phospholipase C beta3; Q01970; Purified PLC-beta3, fluorogenic substrate, fluorescence; inhibition, % at 12.2 µM; 0.18% of 370,000 active; AID 720704; in the data active = inhibition above about 11%;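 note: 0% = median of compound wells on plate and 100% = full blocker control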
AHR act: activators of human aryl hydrocarbon receptor; P35869; AHR-responsive luciferase reporter cells, luminescence; activation, % at 5 µM; 2.5% of 320,000 active; in the data active = activation above about 47%;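 note: 0% = vehicle wells and 100% = reference agonist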
The depositor's hits bear a star; i = inactive; nt = not tested or not shown.

SMILES | Yeast superoxide | HGIII-sPLA2 inh | HIF activator | PLCg1 inh | PLC-beta3 inh | AHR act
CC(=O)N/C(=N\c1nc(C)cc(C)n1)Nc1ccc(Cl)cc1Cl | 96 | 4 | 1 | -1 | -6 | 8
CC(C)(C)OC(=O)NCc1cc2c(cc1/C=C/S(=O)(=O)NC1CCCC1)OCO2 | nt | 0 | nt | -7 | -12 | nt
O=C(NCCCN1CCN(c2ccccc2F)CC1)Nc1ccc(F)cc1 | 93 | -3 | 1 | 1 | 0 | 0
Cc1cccc(OCc2nn[nH]n2)c1C | 100 | 0 | -1 | -7 | -11 | 2
O=C(c1ccc2c(c1)OCO2)[C@@H]1[C@@H]2C(=O)N(C3CCCCC3)C(=O)[C@@H]2C2c3ccccc3C=CN21 (some centres not stated) | nt | -31 | -1 | -20 | -20 | nt
COc1cccc(NC(=O)Nc2nc3ncccn3c2-c2ccc(C)cc2)c1 | nt | -6 | nt | -180 | -226 | nt
Cc1nc(Nc2ccccc2)c2oc3ccc(Cl)cc3c2n1 | 88 | 4 | 1 | -53 | -61 | 51*
O=c1[nH]c(/C=C\c2cccc(Cl)c2)nc(O)c1[N+](=O)[O-] | 104 | 15 | 0 | 1 | 1 | 0
Clc1ccccc1-c1nnc(-c2cccnc2)o1 | 104 | 14 | -1 | -7 | -6 | 0
Cc1ccc(CN2CCCCC(NC(=O)Cc3cccs3)C2=O)cc1 (configuration not stated) | nt | 6 | nt | 2 | 2 | nt
Cn1nc(-c2ccc(Cl)cc2)c2cc(C(=O)N3CCOCC3)sc21 | 99 | 6 | nt | -6 | -13 | 55*
CCOC(=O)CSC1=C(C#N)C(=O)NC(c2ccc(OC)cc2)S1 (configuration not stated) | 97 | 5 | -1 | 14* | 17* | 1
CC(C)NC(=S)N=Nc1c(O)[nH]c2ccc(C(C)C)cc12 | 119 | 5 | 0 | 5 | 4 | 67*
CC(C)n1cnc2c(Nc3cccc(Cl)c3)nc(NCCCO)nc21 | 110 | 4 | 1 | -8 | -15 | 69*
Cc1c(C(=O)OCC2CCCO2)[nH]c2c1C(=O)CC(c1ccco1)C2 (configuration not stated) | 94 | nt | 2 | nt | nt | 8
O=C(/C=C/c1ccco1)Nc1cccnc1 | 91 | 1 | 1 | -1 | 0 | 71*
CCn1c(SCC(=O)N2CC(C)OC(C)C2)nc2c([nH]c3ccccc32)c1=O (configuration not stated) | 98 | 9 | 0 | 0 | -8 | 50*
COc1ccc(OC)c(CN2CCN(S(=O)(=O)c3ccccc3)CC2)c1 | 94 | 1 | 0 | -1 | -8 | 8
CCC(C)N(C(=O)c1oc(=O)c2ccccc2c1-c1ccc(C)cc1)C(C)CC (configuration not stated) | nt | 16 | nt | 3 | -1 | nt
CCCCC(=O)Nc1ccc(NC(=O)CC)cc1OC | 100 | 2 | 18* | 1 | 1 | 1
COC(=O)/C=C/C(=O)Nc1cccnc1 | 101 | 1 | 0 | 4 | 0 | 5
S=c1[nH]c2ccc(Cl)cc2[nH]1 | 96 | 1 | 0 | 5 | 0 | 12
O=C(NC1CCCCN(Cc2cccc(Cl)c2)C1=O)c1ccc(F)c(F)c1 (configuration not stated) | nt | 7 | nt | 0 | -1 | nt
COC(=O)C1CN(Cc2cn(CCC3OCCO3)nn2)CCS(=O)(=O)N1Cc1ccc(F)cc1 (configuration not stated) | nt | 10 | nt | -3 | 0 | nt
CC(C)c1nnc(NC(=O)c2sc3ccccc3c2Cl)s1 | 100 | -11 | 2 | -25 | -39 | 71*
SMILES | Yeast superoxide | HGIII-sPLA2 inh | HIF activator | PLCg1 inh | PLC-beta3 inh | AHR act
COC(=O)N/N=C/c1cn(CCOc2ccccc2OC)c2ccccc12 | 105 | -17 | -1 | 4 | 0 | 60*
Cc1ccc(NC(=O)c2ccco2)c(NC(=O)c2ccccc2C)c1 | 105 | 1 | 1 | 0 | -7 | 45
O=C(NCc1ccc2c(c1)OCO2)c1cccc2c1C(=O)N(C1CCCCC1)C2 | 102 | 3 | 0 | 3 | 5 | 0
Cc1ccc(-c2[nH]c3cc(C(N)=O)ccc3c(=O)c2O)cc1 | 88 | -1 | 2 | i | i | 66*
COc1ccc(NC(=O)Nc2cc(C)ccc2F)cc1OC | 90 | 4 | 1 | -1 | 2 | 52*
C[C@@H](O[Si](c1ccccc1)(c1ccccc1)C(C)(C)C)[C@@H]1NC(=O)[C@@H]2C[C@]3(Br)c4ccccc4N(S(=O)(=O)c4ccccc4)[C@@H]3N2C1=O | nt | -4 | nt | 0 | 1 | nt
CC1CCCC(NC(=O)COc2ncnc3ccccc23)C1C (configuration not stated) | 107 | 15 | nt | 1 | -5 | 1
Cc1cncc(N2CCN(c3ccccn3)CC2)n1 | nt | -3 | nt | -2 | -9 | nt
